Shiga inhibitor = Shiga toxin inhibition; Vero cells, Shiga toxin protein synthesis inhibition reporter; inhibition, % at 38.7 µM; actives 9.2% (n = 290,000); AID 2315; in the data active = inhibition mostly above about 28%, no sharp cut-off; inactive = mostly below about 43%; also: 0% is about no effect
NS1 function inh = influenza NS1 inhibition; actives 0.4% (n = 270,000); Potency, µM (series often up to 46.1 µM), inactives show top-dose activity, positive = more growth; calls by dose curve; also: potency is read from the fitted curve at half-maximal effect; actives are rising curves; nearly all actives have a fitted effect of over 50% in size
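Compounds were scored for reversing the slow growth caused by influenza A NS1 in S. cerevisiae, measured by optical density at 600 nm. Assay medium contained 2% galactose at pH 6.0; NS1-free yeast of the same strain were the positive control.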
Sm TGR inh = blocks Schistosoma mansoni thioredoxin glutathione reductase. Potency, µM (titrated, usually from 114 µM), without a hit: top-dose activity change, negative = inhibition, hits mostly inhibitors. actives 3% (n = 360,000). AID 485364. Q962Y6. purified TGR, DTNB reduction, TNB absorbance 405 nm; also: potency is read from the fitted curve at half-maximal effect; % is scaled to controls: 0 for no effect and ±100 for the full control effect; nearly all actives have a fitted effect of over 60% in size
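First, TGR (20 nM dispensed) and NADPH were mixed with compound. Second, a 15 min room-temperature incubation followed. Third, further NADPH and then DTNB were added to start the reaction. Finally, TNB absorbance was monitored kinetically.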
CHX counter = affects cycloheximide protein synthesis inhibition readout, counter-screen. cell reporter, cycloheximide protein synthesis inhibition counterscreen. max response, %. actives 12% (n = 300,000); in the data active = max response mostly above about 13%, no sharp cut-off; inactive = mostly below about 14%; also: read at 38.3 µM for the half of the compounds with a filed dose; 0% is about no effect
Pf growth 48h = P. falciparum growth inhibition at 48 hours (one generation); P. falciparum luciferase growth in erythrocytes, 48 h; Potency, µM (doses to about 28.7 µM), without a hit: at the top dose activity change, negative = inhibition, usual class: inhibitors; actives 5.9% (n = 310,000); also: potency is read from the fitted curve at half-maximal effect; % is scaled to controls: 0 for no effect and ±100 for the full control effect
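A one-generation exposure of luciferase-tagged malaria parasites in RPMI 1640/Albumax erythrocyte culture, 37 C and 5% CO2. Inhibition is inferred from decreased luminescence after adding detection reagent.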
Pf growth 96h = P. falciparum growth inhibition at 96 hours | P. falciparum luciferase reporter growth, 96 h | Potency, µM (titrated, usually from 28.7 µM), for inactives: top-dose activity change, negative = inhibition, most hits filed as inhibitors | actives 6.9% (n = 320,000); also: potency is read from the fitted curve at half-maximal effect; % is scaled to controls: 0 for no effect and ±100 for the full control effect
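Readout is luminescence from an integrated firefly luciferase in P. falciparum. Red cells, 2% hematocrit and 0.05% parasitemia final, were cultured with compound through two parasite generations (96 hours) at 37 C, 5% CO2.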
Active calls of the source: *; ? = inconclusive; / = not tested or not shown; [ ] = remark or other dose. The list is not random: actives were taken first. Their share in the collection is about 21%. Unless noted, calls follow the shape of the dose curve; as a rule, active = well fitted curve in the direction sought with a large enough effect; inconclusive = small, poorly fitted or top-dose-only effect, or another doubt; inactive = no such curve, though single readings can be large; an effect the other way counts as inactive or inconclusive.

SMILES | Shiga inhibitor | NS1 function inh | Sm TGR inh | CHX counter | Pf growth 48h | Pf growth 96h
CC(=O)n1c2c(c3ccccc31)OC(N)=C(C#N)C2c1ccc(C(C)C)cc1 (stereo not drawn) | 83* | -29% | 1% | 46* | 21% | 91%
O=C(C[n+]1ccccc1)N/N=C/c1ccc(Cl)cc1 | / | / | -5% | / | ? | 7.4µM*
O=C(Nc1ccccc1-c1nnc(SCc2ccccc2)o1)c1ccccc1 | -5 | 20% | 1% | -4 | ? | ?
Cc1ccccc1C(=O)N1CCN(c2ccc(NC(=O)c3ccco3)cc2Cl)CC1 | -3 | -104% | -16% | 4 | 3.3µM* | 1%
COc1ccccc1Nc1nc(Cl)nc(NC(C)(C)C)n1 | 9 | -6% | 8% | 11* | 1% | 12%
O=S(=O)(Nc1ccc(F)cc1F)c1ccc(Br)s1 | / | / | -6% | / | / | /
CCOC(=O)c1nnn(-c2nonc2N)c1-c1ccc(C)cc1 | -14 | 2% | 7% | 1 | 15µM* | 48%
COCCn1c(=NC(=O)CCS(=O)(=O)c2ccccc2)sc2cc(F)ccc21 | 12 | 2% | 40µM* | 9 | -13% | ?
O=C(CSc1nnc(Cc2cccs2)n1Cc1ccco1)Nc1ccc(Br)cc1 | -2 | -96% | 20µM* | 5 | ? | /
O=C(NCC1CCCO1)c1ccc(-c2cccc(C(F)(F)F)c2)o1 (stereo not drawn) | -22 | -2% | -33% | 12 | -6% | -20%
COc1cc2c(cc1NC(=O)CN(C)Cc1cccc(OC)c1OC)oc1ccccc12 | -29 | -29% | -8% | 11 | -27% | 0%
Cc1nc(N2CCN(c3ccccn3)CC2)c2c(C)c(C(=O)N3CCN(c4ccccc4F)CC3)sc2n1 | -3 | 2% | -13% | -4 | 8.3µM* | 24%
CCCC(=O)Nc1ccc(C(=O)NCCc2ccc(F)cc2)cc1 | 19 | 7% | 2% | 24* | 15% | ?
CCOc1ccc2nc(SCC(=O)c3cccs3)sc2c1 | 139* | 15% | -4% | 42* | 193% | /
O=C(NNc1cc(Cl)ccc1Cl)C1CCC1 | 15 | 0% | -30% | 6 | 4% | 18%
Nc1ccc(O)c(-c2nc3ccccc3s2)c1 | 45* | -50% | -12% | 47* | ? | ?
CC1=C(C(=O)OCC(C)C)C(c2ccsc2)C2=C(CCCC2=O)N1 (stereo not drawn) | -11 | -9% | 5% | 1 | 13µM* | 8.3µM*
COc1cc(NC(=O)c2ccccc2-c2ccccc2)cc(OC)c1 | -11 | -24% | -12% | -5 | 20% | -5%
Cc1c(C)c2c(OCC(=O)NCc3ccccn3)cc3c(c2oc1=O)CCC(C)(C)O3 | -5 | 7% | -7% | -3 | ? | ?
Cc1ccc(OCCNC(=O)c2cc(C3CC3)nc3c2cnn3C(C)C)cc1 | / | / | -14% | / | ? | ?
CC1CCC2(CC1)SCC(=O)N2c1ccc(F)cc1 (stereo not drawn) | 9 | 3% | 1% | 6 | 29% | 11%
C1CNCCOCCNCCN1 | -13 | 7% | -4% | -2 | 30% | ?
Cc1cc(C)n(C(=O)c2ccc(Cl)c(F)c2F)n1 | -1 | 0% | / | -1 | 1% | 9.3µM*
Nc1ccc(N2CCCCC2)c(Cl)c1 | -6 | 3% | 12% | -2 | -1% | ?
C=CCNC(=O)c1cc2c(=O)n3cc(C)ccc3nc2nc1NCC1CCCO1 (stereo not drawn) | -8 | -2% | -4% | -4 | 8% | 4.1µM*
SMILES | Shiga inhibitor | NS1 function inh | Sm TGR inh | CHX counter | Pf growth 48h | Pf growth 96h
CCn1c(SCC(=O)c2cccs2)nnc1-c1ccco1 | 87* | -48% | 45µM* | 39* | 39% | -10%
N#Cc1ccccc1CSc1nnc(-c2ccccc2)o1 | / | / | 8% | / | / | /
O=C(c1ccc(Cl)c([N+](=O)[O-])c1)N1CCCc2ccccc21 | 39* | -2% | -9% | 34* | 19% | ?
COc1ccc(N2CCN(C(c3nnnn3C3CCCC3)C(C)C)CC2)cc1 (stereo not drawn) | -16 | 0% | -8%[57.1 µM] | -3 | -11% | 40%
O=C(NCCCn1ccnc1)c1cc(-c2cccnc2)nc2ccc(Br)cc12 | -17 | 1% | 8% | -4 | 12µM* | 1.5µM*
CCOC(=O)C1=C(C)NC2=C(C(=O)CCC2)C1c1ccsc1 (stereo not drawn) | -8 | 2% | -27% | 1 | -13% | 10%

Screening results deposited in PubChem BioAssay by National Center for Advancing Translational Sciences (NCATS).
